Experimental data as given in PubChem BioAssay AID1851 (National Center for Advancing Translational Sciences (NCATS), 2009).
Several values for one entry are separate records, joined by “and”; a condition that tells them apart may be missing. Identical values can stand only once. The whole screen tested about 16,000 compounds, of which about 5,700 (36%) were called active. Not shown: some 24% with an inconclusive outcome. Calls come from the whole dose curve; as a rule, active = well fitted curve in the direction sought with a large enough effect; inconclusive = small, poorly fitted or top-dose-only effect, or effect the other way; inactive = no such curve, though single readings can be large or run the other way. This is one part of the list. A structure can be active in one record and inactive in another.

Target: Cytochrome P450 1A2 (Homo sapiens) (UniProt P05177)
Sequence (P05177 whole entry, looked up): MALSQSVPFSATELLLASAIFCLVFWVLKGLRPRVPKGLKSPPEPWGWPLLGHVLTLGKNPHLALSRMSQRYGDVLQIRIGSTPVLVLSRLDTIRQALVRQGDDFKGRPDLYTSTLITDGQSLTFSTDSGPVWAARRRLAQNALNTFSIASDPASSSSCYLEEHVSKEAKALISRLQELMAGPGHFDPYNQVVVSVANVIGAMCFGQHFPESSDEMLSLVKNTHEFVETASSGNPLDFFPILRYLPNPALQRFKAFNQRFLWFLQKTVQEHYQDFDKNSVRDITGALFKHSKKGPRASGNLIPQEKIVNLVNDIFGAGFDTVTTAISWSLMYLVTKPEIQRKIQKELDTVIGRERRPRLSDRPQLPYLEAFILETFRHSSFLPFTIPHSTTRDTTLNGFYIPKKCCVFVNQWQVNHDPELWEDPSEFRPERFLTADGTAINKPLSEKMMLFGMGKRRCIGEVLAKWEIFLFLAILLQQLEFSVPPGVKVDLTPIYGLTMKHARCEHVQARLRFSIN
Assay: Cytochrome panel assay with activity outcomes
Conditions: recombinant CYP, pro-luciferin dealkylation, luminescence, p450-cyp1a2; series mostly up to 57.1 µM; activity, negative = inhibition: at the top concentration
% is set by controls: 0 for no effect and ±100 for the full control effect.

AC50, active:
COc1ncc2nc(-c3ccccc3)c(=O)n(-c3ccccc3)c2n1 2 µM
COC(=O)c1c(NC(=O)c2ccco2)sc2c1CCC2 0.891 µM
O=c1[nH][nH]c(C(F)(F)F)c1C=Nc1ccccc1 4.47 µM
O=C(NC1CCCC1)c1cnn2c(C(F)(F)F)cc(-c3ccco3)nc12 2.24 µM
C/C(=N\NC(=O)c1cccc(F)c1)c1ccc(Br)s1 0.631 µM
COCCn1c(=O)c(C)nc2cnc(Nc3cccc(OC)c3)nc21 1 µM
O=C(c1cc(-c2ccc(Cl)cc2Cl)on1)N1CCN(C(=O)c2ccco2)CC1 15.8 µM
CCCC(=O)Nc1cccc(Oc2nc(C)cc(C)c2C#N)c1 5.01 µM
O=C1CCCN1c1ccc(S(=O)(=O)Oc2cccc(Cl)c2)cc1[N+](=O)[O-] 15.8 µM
COc1cccc(-c2cc(NCc3ccc(OC)cc3OC)ncn2)c1 2 µM
COc1ccc(CNc2ccnc(-c3ccccc3C(F)(F)F)n2)c(OC)c1 15.8 µM
CC1(C)OC(=O)C(=CNc2cccc(O)c2)C(=O)O1 12.6 µM
Cc1cc(NC(=S)NC(=O)CC(C)C)ccc1Br 5.62 µM
CN(CCc1ccccn1)c1ccc2c(c1)Cc1ccccc1-2 0.631 µM
COc1cccc(C(=O)N(C)c2nnc(-c3ccncc3)s2)c1 12.6 µM
c1ccc(NN(Cc2cnccn2)c2ccccc2)cc1 2 µM
COc1ccccc1CN(Cc1cc2cc3c(cc2[nH]c1=O)OCCO3)Cc1nnnn1Cc1ccco1 17.8 µM
COC(=O)/C(=C\C(=O)c1ccccc1)Nc1cccc(C(F)(F)F)c1 2.24 µM
CCCc1c(-c2ccc(O)cc2)nn(-c2ccc(O)cc2)c1-c1ccc(O)cc1 20 µM
O=C(COc1ccc(Cl)cc1)N(Cc1ccccc1)c1ccccn1 2.24 µM
O=C(CSc1nnc(CNc2ccccc2)o1)N1CCCc2ccccc21 12.6 µM
NC(N)=N/N=C(\c1ccc(Cl)cc1)C1CC1 0.794 µM
CN(C)c1ncc2nc(CCc3ccccc3)c(=O)n(CCc3ccccc3)c2n1 6.31 µM
CNc1nc(-c2ccccc2C(F)(F)F)nc2ccccc12 0.251 µM
Clc1ccc(-c2nnc(-c3ccccc3)c(N3CCSCC3)n2)cc1 1.12 µM
Cc1ccc(Oc2cc(N3CCOCC3)nc(-c3ccccc3)n2)cc1 2.51 µM
COc1ccc(NC(=O)CSc2nncn2C)c([N+](=O)[O-])c1 11.2 µM
COc1cccc(Sc2cc(N3CCOCC3)nc(-c3ccccc3)n2)c1 2.51 µM
c1cncc(-c2cc(-n3ccnc3)ncn2)c1 0.1 µM
C(=C\c1nnc(-c2cccs2)o1)/c1ccccc1 2.51 µM
Cc1c(Cl)cccc1NC(=O)c1ccc(-n2ccnc2)nc1 0.794 µM
COc1cccc(Nc2nc(-c3ccc(O)cc3)cs2)c1 1 µM
COC(=O)c1[nH]c2cc(OC)ccc2c1NC(=O)CCN1CCSCC1 1.41 µM
COc1cccc(-c2ccc3ncnc(NCc4cccs4)c3c2)c1 0.501 µM
COc1ccc([C@@H]2CNC(=O)C2)cc1OC1CCCC1 3.16 µM and 3.98 µM
COc1ccc2[nH]cc(CCNc3ccnc(-c4ccoc4)n3)c2c1 0.501 µM
CCCC[C@@H]1C[C@H]1C(NC(=O)c1ccccc1)c1ccc(Cl)cc1 (some centres undefined) 1 µM
COc1cccc(Nc2ncc3nc(C)c(=O)n(C)c3n2)c1 1 µM
Cc1ccc(NCCC(=O)c2ccc(Cl)cc2)cc1 0.251 µM
COc1cccc(-c2cc(NCc3ccccc3)ncn2)c1 2 µM
COc1ccc2c(c1[N+](=O)[O-])CCC/C2=N/OC(=O)c1cccc2ccccc12 0.794 µM
Nc1nc(Br)c2c(F)cccc2c1-c1ccc(F)cc1 1.26 µM
Cc1nnc(-c2cccc(Br)c2)c2cn(-c3ccccc3Cl)nc12 1.58 µM
CCNc1ncc2nc(-c3ccccc3)c(=O)n(Cc3cccs3)c2n1 0.316 µM
N#C/C(=C\NC(=S)c1ccncc1)c1nc2ccccc2s1 3.16 µM
CCOC(=O)N/N=C(/C)c1ccc([N+](=O)[O-])o1 12.6 µM
O=c1c(-c2cccs2)nc2cnc(Oc3ccccc3)nc2n1C1CC1 2.51 µM
O=c1c(-c2cc(F)cc(F)c2)nc2cnc(Oc3ccccc3)nc2n1C1CC1 2.51 µM
Cc1cccc(NC(=S)N/N=C/c2ccc([N+](=O)[O-])s2)c1 1.41 µM
O=C(CC(=O)c1ccncc1)c1ccccc1 0.1 µM
O=C(NC(N1CCCC1)C(Cl)(Cl)Cl)c1ccccc1 (centres undefined) 11.2 µM
c1ccc(CNc2nc(-c3ccoc3)nc3ccccc23)cc1 0.631 µM

AC50, inactive and 20 µM (active):
CN1C(C(=O)Nc2ccccn2)=C(O)c2ccccc2S1(=O)=O

AC50, inactive:
O=c1[nH]c(=S)[nH]nc1Cc1ccccc1

activity, negative = inhibition, inactive:
CC1CCN(CCCCOc2ccccc2[N+](=O)[O-])CC1 -15.7%
COC(=O)c1ccccc1NC(=O)C1CCN(C(=O)c2ccc(OC)cc2)CC1 -10.6%
CC1(C)OC(=O)N(Cc2ccco2)C1(C)O (centres undefined) -11.2%
CC(=O)N1CCC2(CC1)CN(C(c1ccccc1)c1ccccc1)C2 1.33%
COc1ccccc1Nc1nc(-c2sc(NC(=O)c3ccccc3)nc2C)cs1 -22.6%
Cc1cc2c(nc1C)CCCN2C[C@@H](O)CN1CCN(C)CC1 -2.48% [at 11.4 µM]
CCN1CCc2nc(N)oc2CC1 -7.3%
CCCC1(C(=O)OC)C=C2C(=C(C(C)C)C(=O)C2C)CN1 (centres undefined) -20.3%
Cc1ccccc1C(C(=O)NCc1ccccc1)N(Cc1ccco1)C(=O)c1ccccn1 (centres undefined) -0.421%
O=C(c1ccc(CN2CCc3ccccc3C2)cc1)N1CCc2ccccc2C1 -22.3%
COc1ccc(NC(=O)CC2C(=O)N(c3cccc(OC)c3)C(=O)N2C2CCCCC2)cc1 (centres undefined) -27.4%
O=C(Nc1cccc(F)c1)N1CC2(CCN(S(=O)(=O)c3ccccc3)CC2)C1 -28.7%
NCC1CCC(C(=O)O)CC1 (centres undefined) -3.69% [at 25.6 µM]
O=C1C2=CC[C@H]3C(=O)N(c4cccc(Oc5ccccc5)c4)C(=O)[C@@H]3[C@@H]2[C@H](O)[C@@H]2O[C@H]12 -1.58% [at 11.4 µM]
Cc1ccc(NC(=O)CCC(=O)NNC(=O)c2ccco2)cc1C -17.2%
Cc1cccc(C)c1NC(=O)C(NC=O)c1ccccc1Cl (centres undefined) 2.26%
COc1cc(-c2nnc(-c3ccc(N4CCOCC4)cc3)o2)cc(OC)c1OC -18.7%
C[C@]12CC[C@H]3c4ccc(O)cc4CC[C@@H]3[C@H]1CC[C@@H]2OC(=O)CCC1CCCC1 -12.2% [at 11.4 µM]
COCC(=O)N1CCC2(CCN(Cc3ccccc3OC)CC2)CC1 13.3%
O=C1Oc2ccccc2C2(O)C3CCCCCC3C12 (centres undefined) -3.13%
CN(CC(=O)O)Cc1c(O)c(Cl)cc(Cl)c1Cl -0.983% [at 2.29 µM]
Cn1c(C(=O)O)c(CC(=O)NCC2COc3ccccc3O2)c2ccccc21 (centres undefined) -29.5%
COC(=O)[C@@]1(Cc2ccccc2)[C@H]2c3cc(C(=O)N(C)C)n(Cc4ccsc4Br)c3C[C@H]2CN1C(=O)c1ccccc1 -17.5%
COc1ccc(C(=O)Oc2cc(/C=N/NS(=O)(=O)c3ccc(C)cc3)ccc2OC)cc1 -22.7%
CC(C)(C)NC(=O)CSc1nnc(Cc2ccc3c(c2)OCO3)n1C1CCCCC1 -16.8%
OC[C@@H]1O[C@@H](O)[C@H](N=Cc2ccc3c(c2)OCO3)[C@@H](O)[C@@H]1O -24.4% [at 2.29 µM]
CCOc1ccc(N2C(=O)c3cccnc3C2=O)cc1 -25.1%
CCOCc1cnc(C)nc1NCC(=O)c1c(C)[nH]c2ccccc12 9.26%
O=C(O)Cn1c(-c2ccccc2)nc2ccccc21 -14.9%
O=C(c1cc(C(F)(F)F)cc(C(F)(F)F)c1)N1CCC[C@@]2(CCN(c3ccncc3)C2)C1 5.24%
O=C(NC1CCCc2ccccc21)c1ccc(=O)[nH]c1 (centres undefined) 15%
[N-]=[N+]=Nc1ccc(C(=O)CSC[C@@H](NC(=O)CC[C@@H](N)C(=O)O)C(=O)NCC(=O)O)cc1 -18.2%
OCCN1CCN(c2nc(N3CCCCC3)nc(N3CCCCC3)n2)CC1 -14.8%
CC(=O)N1CCc2cc(S(=O)(=O)CCC(=O)Nc3c(C)n(C)n(-c4ccccc4)c3=O)ccc21 -24.8%
COc1ccc(C(C(=O)NC2CCCCC2)N(C(=O)c2sc(C)nc2C)c2ccc(C(C)=O)cc2)cc1 (centres undefined) -12.2%
CCCCn1nc2cc(C(=O)NCc3ccc(C(F)(F)F)cc3C(F)(F)F)ccc2c1OCC -4.35%
CC(C)C(=O)N[C@@H]1CCCN1C(=O)/C=C\c1ccccc1 0.0238% [at 11.4 µM]
Nc1nc(-c2cc(-c3cccc4ccccc34)nc(N)n2)cc(-c2cccc3ccccc23)n1 -4.4% [at 2.29 µM]
N[C@@H](CSC(=O)c1ccccc1)C(=O)O -14.7% [at 11.4 µM]
O=S(=O)(O)c1nc2ccccc2n1Cc1ccccc1 -14.6%
CO[C@@H]1COC(=O)C/C=C\[C@H](C)COC(=O)[C@H](Cc2ccccc2)NC(=O)C/C=C\[C@H]1C 4.04% [at 11.4 µM]
COc1ccc(NC(=O)C23CC4CC(C2)CC(n2cnc(Br)n2)(C4)C3)c(C)c1 -11%
COc1ccccc1NC(=O)N1CCC(c2nnc(SCC(N)=O)n2C)CC1 2.54%
COc1ccc2c(c1)CCC1C2CC[C@]2(C)[C@H](NCCCCCCN3C(=O)C=CC3=O)CC[C@@H]12 (some centres undefined) -3.41%
COc1cc2cc3c(N)c(C(=O)Nc4sc(C)c(C)c4C#N)sc3nc2cc1OC -27.6%
